Shiga toxin inh – A qHTS for Small Molecule Inhibitors of Shiga Toxin | Vero cells, Shiga toxin protein synthesis inhibition reporter | inhibition, % at 38.7 µM | 9.2% of 290,000 active; in the data active means inhibition mostly above about 28%, no sharp cut-off; inactive means mostly below about 43%; further: 0% is about no effect
FMDV antiviral – High Throughput Screening for Foot and Mouth Disease Virus Antivirals; FMDV antiviral cell-based qHTS; Potency, µM (top dose mostly 57.9 µM), for inactives: top-dose activity change, negative = inhibition, hits mostly inhibitors; 1.2% of 410,000 active; AID 1159524, 2015; calls by dose curve; tested in HEK293T cells; further: read-out not given here; potency means the concentration at half of the fitted maximal effect; on the % scale 0 is the no-effect control and ±100 the full control effect; nearly all actives have a fitted effect of over 45% in size
HCV inhibitor – qHTS Assay for Inhibitors of Hepatitis C Virus (HCV); Huh7.5.1 HCVcc-Cre infection, luciferase reporter, 44 h; Potency, µM (highest dose often 41.8 µM), without a hit: at the top dose activity change, negative = inhibition, hits mostly inhibitors; AID 651820, 2012; 3.4% of 340,000 active; active means well fitted inhibition curve with a large enough effect; inconclusive means small, poorly fitted or top-dose-only effect, or another doubt; inactive means no such curve, though single readings can be large or run the other way; further: potency means the concentration at half of the fitted maximal effect; on the % scale 0 is the no-effect control and ±100 the full control effect
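Seed cells (1,000/well) for 4 h; treat with compound and infect with HCVcc-Cre, moi about 0.5. Incubate 44 h, then detect luciferase activity.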
Lassa entry inh – qHTS for Inhibitors of binding or entry into cells for Lassa Virus | Lassa virus pseudotype entry inhibition, cell reporter | Potency, µM (top dose mostly 37.9 µM), for inactives: at the highest dose activity change, negative = inhibition, hits mostly inhibitors | 1.2% of 300,000 active; calls by dose curve; tested in HEK293 cells; further: potency means the concentration at half of the fitted maximal effect; on the % scale 0 is the no-effect control and ±100 the full control effect; nearly all actives have a fitted effect of over 50% in size
CHX counter – Cycloheximide Counterscreen for Small Molecule Inhibitors of Shiga Toxin. AID 2314, 2010. 12% of 300,000 active. max response, %. cell reporter, cycloheximide protein synthesis inhibition counterscreen; in the data active means max response mostly above about 13%, no sharp cut-off; inactive means mostly below about 14%; further: read at 38.3 µM for the half of the compounds with a filed dose; 0% is about no effect
Marburg entry inh – qHTS for inhibitors of binding or entry into cells for Marburg Virus; Marburg virus pseudotyped entry inhibition, cell reporter; Potency, µM (series often up to 37.8 µM), for the others: at the highest dose activity change, negative = inhibition, hits mostly inhibitors; 1.8% of 300,000 active; AID 540276, 2011; calls by dose curve; tested in HEK293 cells; further: potency means the concentration at half of the fitted maximal effect; on the % scale 0 is the no-effect control and ±100 the full control effect
The depositor's hits bear a star; ? = inconclusive; . = no result shown; [ ] = another dose, or the depositor's remark. This is a sample that favours compounds with a hit; in the whole collection about 13% have one here.

SMILES | Shiga toxin inh | FMDV antiviral | HCV inhibitor | Lassa entry inh | CHX counter | Marburg entry inh
CC(=O)c1sc(N/N=C\c2cccc(Br)c2)nc1C | 85* | -11% | 1% | 14µM* | 67* | ?
CC(/C=N/NC(=O)c1cc(C(C)(C)C)[nH]n1)=C\c1ccccc1 | 11 | -22% | 14µM* | ? | 2 | ?
c1ccc(Nc2ncnc3ccc(-c4ccoc4)cc23)cc1 | . | -27% | . | . | . | .
C#CCOCCOCCOCCNc1nc(N2CCN(C(=O)CCCCCCCCCCNC(=O)Cn3cc(CCCCCN)nn3)CC2)nc(N2CCN(C(=O)CCCCCCCCCCNC(=O)Cn3cc(C[C@@H](C)O)nn3)CC2)n1 | . | -5% | ? | . | . | .
COC(=O)COc1cccc2c(=O)n(CC(=O)N3CCCc4ccccc43)ccc12 | 20 | -13% | 4% | . | 8 | .
CN(C)c1ccc(NC(=O)C(=O)NCCOc2ccccc2)cc1 | 19 | 8% | 19% | . | 4 | 12%[46.1 µM]
Cc1ccc(-c2cccc(NC(=O)C3C(C(=O)O)[C@@H]4C=C[C@H]3C4)c2)o1 (some centres not stated) | 33* | -6% | 10% | -13% | 18 | 3%
CC(=O)c1ccc(C(=O)NC2CC(C)(C)Cc3c2cnn3-c2ccccc2)cc1 (configuration not stated) | 17 | -19% | 12% | 12% | 19* | 25%
CC(=O)C1CCC2(O)C3CCC4=CC(=O)CCC4(C)C3CCC12C (configuration not stated) | . | -20% | 1% | -2%[46.1 µM] | . | 18%
O=C(COc1ccc(Cl)cc1Cl)Nc1ccccc1F | . | -25% | -9% | 7.1µM* | . | -48%
CC(C)(C)c1ccc(Oc2ccc(NC(=O)c3ccco3)cn2)cc1 | 27 | ? | 7.9µM* | . | -3 | .
O=C(CSc1ncnc2c1nnn2Cc1ccccc1F)N1CCN(c2ccccc2)CC1 | -20 | 35µM* | 5% | ? | 4 | -8%
COc1ccccc1NC(=O)N1CCN(c2cc(-c3ccccc3)nc3ncnn23)CC1 | -7 | 32µM* | 10µM* | -28% | -2 | ?
O=C(CSc1ccccn1)Nc1ccc2c(c1)oc1ccccc12 | 57* | 36% | ? | 17% | 42* | ?
C/C(=N\Nc1nc(N2CCOCC2)nc(N2CCOCC2)n1)c1cccs1 | -6 | -16% | -29% | -22% | -4 | -27%[46.1 µM]
Cc1ccccc1NC(=O)c1c(C)nn(-c2ccccc2)c1Cl | 69* | 5% | -24% | 13% | 38* | ?
Cn1c(=O)[nH]c(=O)c2c1nc(SCCO)n2Cc1ccccc1Cl | -10 | -6% | 3% | -21% | -3 | -7%
Cc1occc1C(=O)Nc1ccccc1 | 33* | . | . | . | 28* | .
CN(C(=O)COC(=O)c1c2c(nc3ccccc13)CCCC2)c1c(N)n(Cc2ccccc2)c(=O)[nH]c1=O | . | -16% | ? | ? | . | ?
O=[N+]([O-])c1ccc(-c2csc3[n+]2CCS3)cc1 | -15 | -18% | ? | -3% | -3 | -1%
COc1ccc(/C(O)=C2/C(=O)C(=O)N(CCN3CCOCC3)C2c2ccccn2)cc1OC (configuration not stated) | 64* | -4% | ? | 11% | 25* | ?
O=C(Nc1cccc(O)c1)c1ccc(C(F)(F)F)cc1 | 69* | 15% | -21% | ? | 30* | ?
CCc1ccc(NC(=S)/N=C(\N)Nc2nc(C)c3cc(CC)ccc3n2)cc1 | -3 | ? | 16µM* | ? | 9 | ?
C(=N\Nc1nc(-c2cccnc2)nc2ccccc12)/c1ccccc1 | 50* | -3% | -35% | 3% | 23* | 0%[46.1 µM]
C/C(=N\NC(=O)CCc1c[nH]c2ccccc12)c1ccc([N+](=O)[O-])cc1 | 13 | ? | -25% | ? | -4 | ?
SMILES | Shiga toxin inh | FMDV antiviral | HCV inhibitor | Lassa entry inh | CHX counter | Marburg entry inh
Cn1nc(-c2ccccc2)c(COC(=O)c2cccc(Cl)c2)c1S(=O)(=O)c1ccccc1 | -12 | 31% | -3% | -1% | -1 | 1%
COC(=O)[C@]12CCCCC=C1N(Cc1ccccc1)C(=O)[C@H](CC(=O)NCc1cccs1)C2 | . | 0% | . | . | . | .
COc1ccc(OCC(=O)N/N=C(\C)CC(=O)Nc2ccc(NC(C)=O)cc2)cc1 | 14 | 9% | 13% | ? | 9 | -8%
N=C1N(c2ccccc2)C(=S)C(=Nc2ccccc2)N1c1ccccc1 | . | 9% | ? | -8%[46.1 µM] | . | -3%
CCCc1cc(=O)oc2c3c(c4c(c12)OC(C)(C)C=C4)OC(C)C(C)C3O (configuration not stated) | -6 | -1% | 10µM* | . | -2 | .
Nc1ccc2oc(CCc3ccccc3)nc2c1 | 167* | 0% | -27% | ? | 48* | ?
COc1cccc(C2=CC(=O)CC(C)(C)C2)n1 | . | -20% | -1% | . | . | .
O=C(NC(=S)NNC(=O)c1ccccc1F)c1cccnc1 | 55* | 32% | 15% | -25% | 20* | 15%[46.1 µM]
COc1cc(SC)ccc1C(=O)OCC(=O)NC(=O)NC(C)C | -7 | -9% | 3% | 4%[46.1 µM] | 17* | -1%[46.1 µM]
CC(C)CCC(CCN1CCCC1)c1ccc2c(c1)OCO2 (configuration not stated) | -8 | -16% | ? | -10% | -1 | ?
C/C(=N\NC(=O)C1CC1)c1ccc(OC(F)F)cc1 | 51* | 33% | -9% | . | 9 | 17%[46.1 µM]
Cc1ccc(CNC(=O)c2sc3ncnc(N(C)C4CCCCC4)c3c2C)cc1 | . | -24% | . | -10%[46.1 µM] | . | .
CC1CN(C(=O)Nc2ccc3c(c2)OCO3)CC(C)O1 (configuration not stated) | 50* | 58% | 18% | 9% | 45* | 24%
O=[N+]([O-])/C(C(Cl)=C(Cl)Cl)=C1\Nc2ccccc2O1 | 71* | 26% | 24% | -2% | 17* | 0%
O=C(Nc1cccc(Cl)c1N1CCCC1)c1cc2ccccc2o1 | 29* | -12% | -4% | ? | 28* | -5%
CCC1Nc2ncnc(N3CCOCC3)c2N(Cc2ccc(Br)cc2)C1=O (configuration not stated) | . | -23% | 5% | . | . | .
Cn1cccc1/C=N/N1CCN(Cc2ccccc2)CC1 | -1 | 21% | -9% | . | 15 | .
Cc1ccc(NC(=O)c2cc(-c3cccc(O)c3)on2)cc1C | 78* | 36% | ? | . | 47* | .
CC1=CC(C)(C)Nc2ccc(OC(=O)CN3C(=O)CCC3=O)cc21 | 27 | . | 11µM* | ? | 12 | ?
Cc1csc(=O)n1CCC(=O)OCc1nnc(-c2ccc(Cl)cc2)o1 | . | -9% | 6% | 13% | . | 6%[46.1 µM]
O=C(O)CSCC(=O)NCc1ccccc1Cl | -2 | -11% | 15% | 12%[46.1 µM] | -4 | 19%[46.1 µM]
CCOC(=O)c1ccc(NC(=O)NCCc2ccccc2OC)cc1 | 33 | ? | -24% | . | 11 | .
Cc1cc(CNC(=O)c2cc(COc3ccc(F)c(F)c3)on2)nn1C | 64* | 15% | . | -13% | 46* | 29%
CCCCC(=O)Nc1ccc2oc(-c3cccnc3)nc2c1 | 60* | 13% | -26% | ? | 31* | 9%
CO/N=C/C(C#N)=C/c1ccc(OC)cc1 | 61* | 26% | 6% | 5%[46.1 µM] | 43* | 17%[46.1 µM]
